Only some compounds are listed: those with a hit (about 19% of all), similar ones and a draw of the others.
Pf growth 96h – Primary qHTS for delayed death inhibitors of the malarial parasite plastid, 96 hour incubation; Potency, µM (titrated, usually from 28.7 µM), inactives show at the top dose activity change, negative = inhibition, usual class: inhibitors; 320,000 tested, 6.9% active; AID 504834, 2011; P. falciparum luciferase reporter growth, 96 h; note: potency is the fitted concentration of half-maximal effect; % is set by controls: 0 for no effect and ±100 for the full control effect
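Compounds incubated with erythrocytes infected by luciferase-expressing P. falciparum (2% hematocrit, 0.05% parasitemia final) for 96 hours, 37 C in 5% CO2. Growth inhibition scored as decreased luciferase luminescence.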
AMA1-RON2 inh – qHTS for Inhibitors of AMA1-RON; Towards Development of Antimalarial Drug Lead: Primary Screen; Plasmodium falciparum AMA1 (3D7) - RON2 peptide interaction; AlphaScreen AMA1-biotinylated RON2 peptide binding; Potency, µM (highest dose often 58.2 µM), for the others: top-dose activity change, negative = inhibition, most hits filed as inhibitors; 360,000 tested, 0.2% active;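 note: potency is the fitted concentration of half-maximal effect; 0% = vehicle wells and -100% = peptide control; nearly all actives have a fitted effect of over 45% in size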
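AMA1 (3D7) with his tag at 25 nM final met compounds first, then biotinylated RON2 peptide at 25 nM; detection used donor plus acceptor beads, 10 µg/mL apiece, read by AlphaScreen after 30 min at room temperature.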
Cycloheximide cs – Cycloheximide Counterscreen for Small Molecule Inhibitors of Shiga Toxin. cell reporter, cycloheximide protein synthesis inhibition counterscreen. 300,000 tested, 12% active. max response, %; in the data active = max response mostly above about 13%, no sharp cut-off; inactive = mostly below about 14%; note: read at 38.3 µM for the half of the compounds with a filed dose; 0% is about no effect
Shiga toxin inh – A qHTS for Small Molecule Inhibitors of Shiga Toxin. Vero cells, Shiga toxin protein synthesis inhibition reporter. 290,000 tested, 9.2% active. inhibition, % at 38.7 µM. AID 2315, 2010; in the data active = inhibition mostly above about 28%, no sharp cut-off; inactive = mostly below about 43%; note: 0% is about no effect
SARS PLP yeast – qHTS of Yeast-based Assay for SARS-CoV PLP; S. cerevisiae expressing SARS-CoV PLpro, growth rescue; 330,000 tested, 0.19% active; AID 485353, 2010; Potency, µM (doses to about 32.9 µM), for the others: at the highest dose activity, positive = growth rescue, actives largely listed as activators; calls by dose curve; note: potency is the fitted concentration of half-maximal effect; 0% is about no effect; nearly all actives have a fitted effect of over 55% in size
Pf growth 48h – Primary qHTS for delayed death inhibitors of the malarial parasite plastid, 48 hour incubation; P. falciparum luciferase growth in erythrocytes, 48 h; Potency, µM (top dose mostly 28.7 µM), without a hit: at the highest dose activity change, negative = inhibition, usual class: inhibitors; 310,000 tested, 5.9% active; note: potency is the fitted concentration of half-maximal effect; % is set by controls: 0 for no effect and ±100 for the full control effect
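Compounds are pin-transferred into medium, infected erythrocytes (2% hematocrit, 0.1% parasitemia final) are added, and plates sit one parasite generation at 37 C in 5% CO2. Detection reagent is then added and luminescence measured.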
* marks the source's active call; other numbers are inactive results; ? = inconclusive; . = no result shown. Unless noted, calls come from the whole dose curve; as a rule, active = well fitted curve in the direction sought with a large enough effect; inconclusive = small, poorly fitted or top-dose-only effect, or another doubt; inactive = no such curve, though single readings can be large; an effect the other way counts as inactive or inconclusive.

SMILES | Pf growth 96h | AMA1-RON2 inh | Cycloheximide cs | Shiga toxin inh | SARS PLP yeast | Pf growth 48h
O=C(COc1ccccc1-c1ccccc1)N/N=C/c1cccc2ccccc12 | 9.28µM* | -22.0% | -3.6 | -2.0 | -3.3% | ?
Oc1ccc(Br)cc1-c1cc(-c2ccco2)[nH]n1 | . | 30.6% | 8.0 | 41.7 | -30.2% | 11.7µM*
O=C(/C=C/c1ccco1)NC(=S)Nc1cccc(-c2nc3ccccc3s2)c1 | . | 25.8% | . | . | . | .
N#Cc1ccccc1Oc1ccc(S(=O)(=O)N2CCCCC2)cn1 | 44.8% | 0.0% | . | . | -4.2% | 11.1%
Cc1ccc(C)c(CNc2ccc(S(=O)(=O)N3CCCCC3)cc2)c1 | ? | 0.0% | . | . | 1.2% | 11.7µM*
CN1CCN(CCCNC(=O)c2cn(C)c3ccc(S(=O)(=O)N(C)C)cc3c2=O)CC1 | ? | -3.2% | -0.6 | 2.4 | -6.9% | .
Cc1ccc(S(=O)(=O)NCc2cccnc2)cc1C(=O)NC1CCCCC1 | ? | 3.9% | . | . | . | -4.3%
O=C(NCc1ccccc1)c1c[nH]c2ccc(S(=O)(=O)Nc3ccc4c(c3)OCCO4)cc2c1=O | 14.7µM* | -9.9% | 11.5 | 49.0* | -0.1% | ?
COC(=O)c1ccc2nc(-c3ccc(Cl)cc3)c(Cc3cccc(Cl)c3)n2c1 | . | 6.8% | . | . | . | .
O=C(CC1C(=O)NCCN1Cc1cccc(Oc2ccccc2)c1)NCCCn1cccn1 (stereo not drawn) | 10.4µM* | -13.1% | 1.6 | -0.9 | -0.5% | -19.1%
CC(=O)Nc1ccc2nc(NC(=O)COc3ccccc3)sc2c1 | 77.7% | 23.8% | 15.0 | 25.0 | -0.7% | 10.1%
O=C(Nc1ccc(OCc2ccccc2)cc1)Nc1ccccc1C(=O)NCCCN1CCOCC1 | -21.4% | -12.0% | 35.5* | 48.3* | -2.1% | ?
CCOc1cc(Br)ccc1S(=O)(=O)NCc1ccccc1 | 28.9% | 13.3% | -2.8 | 9.9 | -2.3% | 19.9%
CCN(CC)C(=O)CSc1nnnn1-c1ccc(F)c(Cl)c1 | 1.3% | -0.1% | 4.4 | -3.7 | 0.1% | 13.8%
COc1cc(/C=N/NC(=O)C2COc3ccccc3O2)ccc1O (stereo not drawn) | 5.0% | 19.6% | -3.9 | 19.8 | 0.2% | 37.4%
N#C/C(=C\c1ccc(O)cc1)c1nc2ccccc2o1 | 37.0% | 4.8% | 37.0* | 116.5* | -3.1% | -11.1%
CCOCCn1c(C(C)O)nc2ccccc21 (stereo not drawn) | 3.7µM* | 0.0% | 10.7 | -9.6 | 11.2% | 25.1%
C#CC[N+]1(CC#Cc2ccc(C#CC[N+]3(CC#C)CCOCC3)cc2)CCOCC1 | ? | 11.2% | -4.0 | -6.9 | -5.2% | -23.7%
CCOC(=O)c1ccccc1NC(=S)N1CCC(C)CC1 | -0.4% | 0.5% | -2.9 | -7.7 | 0.4% | ?
Cc1ccc(NC(=O)c2ccc3c(=O)n4c(nc3c2)CCCCC4)cc1F | ? | -3.3% | 9.0 | 20.8 | -3.6% | -12.4%
Cc1ccc2c(c1)Sc1c(ccc3ccccc13)N2 | ? | ? | 53.5* | 84.6* | -0.9% | 62.3%
Cc1cnc(C(=O)Nc2ccc(S(=O)(=O)N(C(C)C)C(C)C)cc2)cn1 | -21.5% | -3.5% | 1.7 | . | 7.3% | -28.6%
CO[C@@H]1CN(C)C(=O)c2ccc(NS(=O)(=O)c3c(C)noc3C)cc2OC[C@@H](C)NC[C@@H]1C | . | -4.8% | . | . | . | .
CCN(Cc1nc2ccccc2c(=O)[nH]1)C(=O)c1cccc(NC(=O)c2cccs2)c1 | ? | 43.2% | . | . | 3.5% | ?
CSc1ncc(Cl)c(C(=O)Nc2ccc(S(=O)(=O)Nc3nccc(C)n3)cc2)n1 | 37.5% | -2.8% | 30.9* | 69.8* | 0.5% | 178.3%
SMILES | Pf growth 96h | AMA1-RON2 inh | Cycloheximide cs | Shiga toxin inh | SARS PLP yeast | Pf growth 48h
CCOc1ccc(/C=C/C(=O)c2ccccc2)cc1OC | -12.3% | -8.8% | 55.6* | 80.1* | -17.4% | 36.5%
O=C(Nc1cccc(Cl)c1)c1csc([C@@H]2C[C@H](O)[C@@H](CO)O2)n1 | . | 10.3% | . | . | . | .
N/C(=N\OC(=O)C1CCCCC1)c1cccc(Br)c1 | 4.4% | 18.6% | -3.0 | -7.4 | 2.8% | -15.8%
Nc1cc(C(=O)OCC(=O)N2CCCC2=O)ccc1Cl | 23.1% | 17.1% | . | . | 0.7% | ?
COc1cccc(/C=N/NC(=O)c2ccoc2C)c1 | 293.0% | 10.4% | 42.3* | 57.2* | -1.6% | 189.6%
COc1cc(/C=N/NC(=O)c2cccnc2)cc2c1OCO2 | ? | -10.7% | 2.2 | -7.4 | 1.8% | 21.6%
CC(=O)Nc1ccc2nc(NC(=O)COc3ccccc3C)sc2c1 | ? | 8.0% | 50.2* | 35.4 | 0.7% | 21.1%
Cc1sc(-c2ccncc2)nc1OC(=O)c1ccccc1 | -3.3% | 0.3% | -3.2 | -21.7 | 6.4% | .
COc1ccc(C(=O)Nc2ccc3nc4n(c(=O)c3c2)CCCCC4)cc1OC | . | -0.5% | . | . | . | .
CCn1cc(C(=O)NCCCN(CC(C)C)CC(C)C)c(=O)c2cc(S(=O)(=O)N3CCOCC3)ccc21 | ? | 3.7% | 3.1 | -7.3 | 3.4% | -3.9%
CCOc1ccc(CN2CCN(CC(O)Cn3c4ccccc4c4ccccc43)CC2)cc1 (stereo not drawn) | ? | 10.7% | -6.4 | -14.5 | -11.1% | 2.08µM*
CC1(Oc2cccnc2Cl)CCN(Cc2ccc(OC(F)(F)F)cc2)C1 (stereo not drawn) | . | -5.4% | . | . | . | .
COc1ccccc1-n1cnc2c(c1=O)c1nc3ccccc3nc1n2-c1ccc(C)c(C)c1 | 10.4µM* | 0.0% | -4.6 | -6.7 | -30.8% | ?
CCOc1ccc(-c2nnn(CC(=O)NCc3ccc(F)cc3)n2)cc1OCC | ? | -1.3% | -6.2 | -12.5 | 2.9% | 2.5%
CC(NC(=O)COc1ccc(Br)cc1)C1CCCO1 (stereo not drawn) | 2.6% | 12.3% | 0.6 | 20.9 | -1.8% | -8.8%
CC1C/C(=N/Nc2ccc([N+](=O)[O-])cc2[N+](=O)[O-])CC(C)(C)C1 (stereo not drawn) | ? | ? | -1.8 | -3.5 | -4.0% | 10.4µM*
CCN1C(C)=C(C(=O)OC(C)C)C(c2ccccc2Cl)C(C(=O)O)=C1C(=O)O (stereo not drawn) | . | . | -7.2 | -10.1 | . | .
Cc1ccnc(NC(=O)C2COc3ccccc3O2)c1 (stereo not drawn) | 206.7% | 7.7% | 64.5* | 56.1* | ? | 210.7%
CCN(CC)S(=O)(=O)c1cc(C)ccc1SC | ? | 10.4% | -3.1 | -2.8 | -8.7% | 2.0%
COc1ccc(NC(=O)CCCCCN2C(=O)[C@@H]3Cc4ccccc4CN3C2=O)cc1Cl | 11.7µM* | 14.0% | -1.2 | -2.5 | 4.0% | -16.4%
OC1C2(Cc3ccccc3)CN3CCN(C2)CC1(Cc1ccccc1)C3 (stereo not drawn) | 0.928µM* | -6.2% | 1.7 | 3.4 | -0.8% | ?
COc1ccc(C2=NN(S(C)(=O)=O)C(c3ccc4nccnc4c3)C2)cc1 (stereo not drawn) | -10.2% | 0.0% | 79.0* | 60.2* | -3.0% | 81.6%
O=C(COc1ccccc1C(=O)NCc1ccccc1)Nc1ccccc1 | -27.4% | 0.1% | . | . | -4.7% | ?
